Source: PubChem BioAssay (Broad Institute)
Many of the other results were omitted from the sample, so hits are more common in it than they were.
miR122 inh: miR-122 sensor activation. Huh7 psiCHECK-miR122 Renilla luciferase sensor, 48 h. activation, % at 12.5 µM. 340,000 compounds, 0.14% hits;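 active = mean activation of 30% or more, with every replicate also reaching 30%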;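 note: 0% = median of neutral control wells and 100% = median of positive control wells; higher luciferase signal means stronger suppression of miR-122 activity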
* marks the source's active call; other numbers are inactive results.

SMILES	miR122 inh
O=S(=O)(C/C(=C/CO)S(=O)(=O)c1ccccc1)c1ccccc1	72*
Cc1ccc(S(=O)(=O)Nc2ccc3ccccc3c2)cc1	-118
COc1cccc(NC(=O)N(C)C[C@@H]2Oc3cc(-c4cccc(C(=O)N(C)C)c4)ccc3S(=O)(=O)N([C@@H](C)CO)C[C@H]2C)c1	-1
CCC(=O)N(C)C[C@H]1Oc2ncc(C#CCC3CCCC3)cc2C(=O)N([C@@H](C)CO)C[C@@H]1C	7
C[C@@H]1CN([C@H](C)CO)S(=O)(=O)c2ccc(-c3ccc(C#N)cc3)cc2O[C@@H]1CN(C)C(=O)C1CC1	6
CO[C@@H]1CN(C)C(=O)c2cc(NC(=O)c3ccc(F)cc3)ccc2OC[C@@H](C)N(C)C[C@H]1C	-3
O=C(NC[C@H]1N[C@H](CO)[C@@H]1c1ccccc1)C1CCCC1	-125
COCC(=O)N(C)C[C@@H]1Oc2cc(C#CC3CC3)ccc2S(=O)(=O)N([C@@H](C)CO)C[C@H]1C	-1
CCCN(C)C[C@H]1Oc2cc(-c3ccc(OC)cc3)ccc2S(=O)(=O)N([C@H](C)CO)C[C@H]1C	-77
C[C@H](CO)N1C[C@H](C)[C@@H](CN(C)C)Oc2ncc(C#CC3CC3)cc2C1=O	2
CCCC(O)C#Cc1cnc2c(c1)C(=O)N([C@H](C)CO)C[C@H](C)[C@H](CN(C)S(=O)(=O)c1ccccc1)O2 (some centres undefined)	-1
C[C@@H]1CN([C@H](C)CO)S(=O)(=O)c2ccc(C#C[C@@H](C)O)cc2O[C@@H]1CN(C)Cc1cncnc1	0
CCC(=O)N(C)C[C@H]1Oc2ncc(C#Cc3ccccc3OC)cc2C(=O)N([C@H](C)CO)C[C@H]1C	1
CNc1nc(NCCOc2ccccc2)c2sccc2n1	37*
CO[C@@H]1CN(C)C(=O)c2ccc(NC(=O)C3CCC3)cc2OC[C@@H](C)NC[C@H]1C	0
Cc1ccccc1NC1=C/C(=N\S(=O)(=O)c2cccs2)c2ccccc2C1=O	60*
C[C@H]1CN([C@@H](C)CO)C(=O)c2cc(-c3ccccc3)cnc2O[C@H]1CN(C)C(=O)c1cccnc1	0
C[C@H]1CN([C@@H](C)CO)C(=O)c2cc(C#CC3CC3)cnc2O[C@@H]1CN(C)C	4
C[C@@H]1CN([C@H](C)CO)S(=O)(=O)c2ccc(-c3ccccc3)cc2O[C@H]1CN(C)C(=O)CC1CC1	-1
C[C@@H]1CN([C@@H](C)CO)C(=O)c2cc(C#CCC3CCCC3)cnc2O[C@@H]1CN(C)Cc1ccccn1	-2
COCC#Cc1cnc2c(c1)C(=O)N([C@@H](C)CO)C[C@H](C)[C@H](CN(C)Cc1ccccc1)O2	0
COc1ccccc1C#Cc1ccc2c(c1)O[C@@H](CN(C)Cc1ccncc1)[C@H](C)CN([C@@H](C)CO)S2(=O)=O	11
C[C@@H]1CN([C@H](C)CO)C(=O)c2cc(-c3cncnc3)cnc2O[C@H]1CN(C)Cc1ccccc1	-2
C[C@@H]1CN([C@@H](C)CO)S(=O)(=O)c2ccc(C#C[C@@H](C)O)cc2O[C@@H]1CN(C)Cc1cccnc1	-4
CO[C@H]1CN(C)C(=O)c2cc(NC(=O)c3nc4ccccc4s3)ccc2OC[C@H](C)N(Cc2ccncc2)C[C@H]1C	-10
SMILES	miR122 inh
COc1ccccc1-c1ccc2c(c1)O[C@@H](CN(C)S(=O)(=O)c1ccc(C)cc1)[C@H](C)CN([C@@H](C)CO)S2(=O)=O	3
COc1ccc(CN(C)C[C@@H]2OCCCC[C@H](C)Oc3ccc(NC(=O)Nc4ccc(C(F)(F)F)cc4)cc3C(=O)N([C@H](C)CO)C[C@@H]2C)cc1	31*
CC(C)Cc1nc2sc3c(=O)[nH]cnc3c2c2c1CCC2	-126
COc1ccc(NC(=O)Nc2ccc3c(c2)OC[C@H](C)NC[C@@H](C)[C@@H](OC)CN(C)C3=O)cc1	-2
CCCNC(=O)N(C)C[C@@H]1Oc2ncc(C#CCC(C)C)cc2C(=O)N([C@@H](C)CO)C[C@H]1C	2
C[C@H](CO)N1C[C@H](C)[C@H](CN(C)C(=O)Cc2cccnc2)Oc2ncc(-c3ccncc3)cc2C1=O	8
CO[C@@H]1CN(C)C(=O)c2cc(NC(C)=O)ccc2OC[C@@H](C)N(C(=O)c2ccccc2)C[C@@H]1C	-3
CC(C)CC#Cc1ccc2c(c1)O[C@@H](CN(C)C(=O)NC1CCCC1)[C@@H](C)CN([C@H](C)CO)S2(=O)=O	-7
Cc1ccc(-c2ccc3c(c2)O[C@@H](CN(C)Cc2cccc(C(=O)O)c2)[C@H](C)CN([C@H](C)CO)S3(=O)=O)cc1	-7
C[C@H]1CN([C@@H](C)CO)C(=O)c2cc(-c3cccc(C(=O)N(C)C)c3)cnc2O[C@H]1CN(C)S(=O)(=O)c1ccc(F)cc1	-4
C[C@@H]1CN([C@@H](C)CO)C(=O)c2cc(-c3ccncc3)cnc2O[C@@H]1CN(C)C(=O)c1ccccc1F	1
COc1cccc(NC(=O)N(C)C[C@@H]2Oc3cc(C#Cc4ccccc4)ccc3S(=O)(=O)N([C@H](C)CO)C[C@H]2C)c1	2
C[C@H]1CN([C@@H](C)CO)S(=O)(=O)c2ccc(C#CC(C)(C)O)cc2O[C@H]1CN(C)C(=O)C1CCC1	5
C[C@H](O)C#Cc1ccc2c(c1)O[C@H](CN(C)CC1CCOCC1)[C@@H](C)CN([C@H](C)CO)S2(=O)=O	-17
NC(Cc1ccc(C(F)(F)F)cc1)c1csc(Nc2nncc3ccccc23)n1 (centres undefined)	34*
C/C=C/c1ccc2c(c1)O[C@H](CN(C)C(=O)c1cnccn1)[C@H](C)CN([C@H](C)CO)S2(=O)=O	33*
Cc1cc(C)cc(Oc2ccc(NC(=O)C3CC=CCC3C(=O)O)cc2)c1 (centres undefined)	32*
C[C@@H]1CN([C@@H](C)CO)C(=O)c2cc(-c3cccc(C#N)c3)cnc2O[C@H]1CN(C)C(=O)C1CCCCC1	2
C[C@@H]1CN([C@@H](C)CO)C(=O)c2cc(C#Cc3ccccn3)cnc2O[C@@H]1CN(C)C(=O)CCN1CCCCC1	9
C[C@@H]1CN([C@H](C)CO)C(=O)c2cc(NC(=O)Nc3cccc4ccccc34)ccc2O[C@@H]1CN(C)C(=O)Nc1ccccc1	-90
C[C@@H]1CN([C@@H](C)CO)C(=O)c2cc(-c3cccc(C(=O)N(C)C)c3)cnc2O[C@@H]1CN(C)C(=O)Cc1ccccn1	0
C[C@H]1CN([C@@H](C)CO)C(=O)c2cc(-c3ccc(F)cc3)cnc2O[C@@H]1CN(C)Cc1ccc(C(=O)O)cc1	1
CC(=O)Nc1ccc(NS(=O)(=O)c2ccc3ccccc3c2)cc1	-105
CC(C)CC#Cc1cnc2c(c1)C(=O)N([C@H](C)CO)C[C@@H](C)[C@H](CN(C)C(=O)Nc1ccccc1F)O2	-14
C[C@H]1CN([C@@H](C)CO)C(=O)c2cc(-c3ccc(F)cc3)cnc2O[C@H]1CN(C)Cc1cccnc1	-2
